Screening data as filed in PubChem BioAssay.
VP16 counter = counter-screen for ROR gamma inhibitors: Gal4-VP16 reporter; Potency, µM (titrated, usually from 53.6 µM), actives largely listed as inhibitors; Drosophila S2 Gal4-VP16 UAS-luciferase, luminescence, 20 h; actives 3.5% (n = 310,000);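 also: Gal4-VP16 expression switched on by copper sulfate through the metallothionein promoter; nearly all actives have a fitted effect of over 50% in size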
uPA surface inh = inhibitors of cell surface uPA generation. AID 540303. actives 0.31% (n = 330,000). Potency, µM (top dose mostly 38.3 µM), actives largely listed as inhibitors. cell surface uPA generation assay, qHTS; active = well fitted inhibition curve with a large enough effect; inconclusive = small, poorly fitted or top-dose-only effect; inactive = no such curve, though single readings can be large or run the other way; tested in mouse RAW 264.7 cells; also: nearly all actives have a fitted effect of over 55% in size
Integrin act MD = activators of alpha7 integrin expression for muscular dystrophy. alpha7betagal myoblasts, beta-gal FDG fluorescence, 48 h. Potency, µM (titrated, usually from 38.3 µM), actives largely listed as activators. actives 0.064% (n = 350,000). AID 624291; also: nearly all actives have a fitted effect of over 60% in size
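Alpha7betagal+/- myoblasts (passage 13) were plated 16-24 hr, then exposed to compounds (1:260 dilution of DMSO stock) for 48 hours at 37C. After MPER lysis, β-galactosidase reporter activity was read as FDG fluorescence (ex 480/em 540) after 30 minutes.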
Mito fusion yeast = inhibitors of mitochondrial division or activators of mitochondrial fusion; Potency, µM (titrated, usually from 46.1 µM), usual class: activators; actives 0.23% (n = 320,000); AID 485298; S. cerevisiae fusion-defective mutant growth rescue, CellTiterGlo 48 h; also: nearly all actives have a fitted effect of over 45% in size
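S. cerevisiae fusion-defective temperature-sensitive mutants (e.g. fzo1-1, mgm1-5) grown 48 h at 37C in YPEG (ethanol/glycerol non-fermentable) medium with 23 nl compound per well; growth rescue read as CellTiterGlo luminescence.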
RORg inh = inhibitors of mouse ROR gamma transcriptional activity; P51450; Drosophila S2 Gal4-RORgamma UAS-luciferase reporter, 20 h; Potency, µM (titrated, usually from 53.6 µM), usual class: inhibitors; actives 5.4% (n = 310,000); AID 2551; also: nearly all actives have a fitted effect of over 60% in size
Target sequence (P51450 whole entry, looked up, the tested form may be a part): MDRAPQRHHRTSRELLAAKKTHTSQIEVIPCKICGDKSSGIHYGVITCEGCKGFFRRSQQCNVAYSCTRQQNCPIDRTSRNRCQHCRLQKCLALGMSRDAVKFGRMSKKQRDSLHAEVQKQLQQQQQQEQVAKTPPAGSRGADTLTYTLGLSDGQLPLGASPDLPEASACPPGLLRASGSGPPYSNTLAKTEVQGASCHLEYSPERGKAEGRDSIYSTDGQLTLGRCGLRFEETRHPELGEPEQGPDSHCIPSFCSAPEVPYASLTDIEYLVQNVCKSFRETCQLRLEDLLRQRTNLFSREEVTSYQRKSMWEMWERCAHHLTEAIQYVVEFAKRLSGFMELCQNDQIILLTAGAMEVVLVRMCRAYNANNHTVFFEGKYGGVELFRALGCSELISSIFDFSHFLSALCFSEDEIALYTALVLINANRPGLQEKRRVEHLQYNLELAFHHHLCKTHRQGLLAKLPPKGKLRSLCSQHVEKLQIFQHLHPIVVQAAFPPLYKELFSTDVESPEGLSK
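A Gal4/UAS one-hybrid system in insect cells: metallothionein-promoter Gal4–ROR gamma fusion plus Photinus luciferase reporter. Copper sulfate 700 uM final, 20 hr ambient incubation, luminescent detection after 10 min with reagent.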
BCR signal inh = blocks chronic active B-cell receptor signaling; ABC-DLBCL IkBa-CBG/CBR reporter, luminescence ratio, 4 h; Potency, µM (top dose mostly 46.1 µM), usual class: inhibitors; actives 0.05% (n = 340,000); active = well fitted inhibition curve with a large enough effect in the signal ratio, with a control signal flat, not every such curve was filed as active; inconclusive = small, poorly fitted or top-dose-only effect, or effect the other way, or a change in a side signal; the % refers to the signal ratio
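TMD8 human ABC-DLBCL cells with doxycycline-inducible IκBα–green luciferase fusion and unfused red luciferase, in 0.5% FBS medium; compounds up to 46 uM, 4 h at 37C. Green/red luminescence ratio, filter-overlap corrected, fitted to concentration-response curves.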
Numbers stand for hits; [ ] = remark or other dose. A selection: hits, their analogues and other compounds. The true share with any hit is near 5.5%. Unless noted, calls follow the shape of the dose curve; as a rule, active = well fitted curve in the direction sought with a large enough effect; inconclusive = small, poorly fitted or top-dose-only effect, or another doubt; inactive = no such curve, though single readings can be large; an effect the other way counts as inactive or inconclusive.

Results for COc1ccccc1-c1cc(-c2ccccc2)nc(SC(C(N)=O)c2ccccc2)c1C#N (stereo not given) ?
VP16 counter: inconclusive; uPA surface inh: inactive; Integrin act MD: inactive; Mito fusion yeast: inactive; RORg inh: 11µM; BCR signal inh: inactive

How did Cc1cccc(-n2c(-c3csc4ccccc34)n[nH]c2=S)c1 do in these assays?
VP16 counter: inactive; uPA surface inh: inactive; Integrin act MD: inactive; Mito fusion yeast: inactive; RORg inh: 2µM; BCR signal inh: inactive

What do the screens show for `CCOC(=O)c1c(NC(=S)Nc2ccc(Cl)cc2)sc2c1CCN(C)C2`?
VP16 counter: inactive; uPA surface inh: inactive; Integrin act MD: inactive; Mito fusion yeast: inactive; RORg inh: inactive; BCR signal inh: inactive

Results for Cc1ccccc1Nc1nc(N)nc(COC(=O)[C@@H](NC(=O)c2ccccc2Cl)C(C)C)n1 ?
uPA surface inh: inactive; Integrin act MD: inactive; Mito fusion yeast: inactive; BCR signal inh: inconclusive

What do the screens show for `CCCOc1ccc(Br)cc1CSC(=N)N`?
VP16 counter: 13µM; uPA surface inh: 5.6µM; Integrin act MD: inactive; Mito fusion yeast: inactive; RORg inh: inconclusive; BCR signal inh: inconclusive

What do the screens show for `Cc1ccccc1Oc1nc(-c2ccccn2)nc2ccccc12`?
VP16 counter: 1.3µM; uPA surface inh: inactive; Integrin act MD: inactive; Mito fusion yeast: inactive; RORg inh: 0.32µM; BCR signal inh: inactive

What do the screens show for `Cc1cc(=O)[nH]c(N/N=C/C=C/c2ccccc2)n1`?
VP16 counter: inactive; uPA surface inh: inactive; Integrin act MD: inactive; Mito fusion yeast: inactive; RORg inh: 13µM; BCR signal inh: inconclusive

How did CCN(CC)S(=O)(=O)c1ccc(C)c(NC(=O)COC(=O)CN2C(=O)NC(C)(C)C2=O)c1 do in these assays?
uPA surface inh: inactive; Integrin act MD: inactive; Mito fusion yeast: inactive; BCR signal inh: inconclusive

What do the screens show for `CCC1Oc2ccc(C)cc2N(CC(=O)N(Cc2cccnc2)Cc2ccc(C)o2)C1=O` (stereo not given)?
VP16 counter: inconclusive; Integrin act MD: inactive; Mito fusion yeast: inactive; RORg inh: 14µM; BCR signal inh: inconclusive

How did CC(=O)Nc1cc(-c2ccc(F)cc2)[nH]n1 do in these assays?
VP16 counter: inactive; uPA surface inh: inactive; Integrin act MD: inactive; Mito fusion yeast: inactive; RORg inh: inactive; BCR signal inh: inactive

How did Cc1ccc2cc(/C=N/NC(=O)c3ccccc3[N+](=O)[O-])c(Cl)nc2c1 do in these assays?
VP16 counter: inactive; uPA surface inh: inactive; Integrin act MD: inactive; Mito fusion yeast: inactive; RORg inh: inactive; BCR signal inh: inactive

What do the screens show for `C=CCn1c(O)c(N=NC(=S)Nc2ccccc2F)c2cc(S(=O)(=O)N3CCOCC3)ccc21`?
VP16 counter: 2µM; Integrin act MD: inactive; Mito fusion yeast: inactive; RORg inh: 0.45µM; BCR signal inh: inconclusive

How did O=C(Cn1ncc(Cl)c(Cl)c1=O)c1ccc(Cl)cc1 do in these assays?
VP16 counter: inactive; uPA surface inh: inactive; Integrin act MD: inactive; Mito fusion yeast: inactive; RORg inh: inconclusive; BCR signal inh: inconclusive

What do the screens show for `O=C(NNc1nc2c(F)cccc2s1)c1cc(=O)c2ccccc2o1`?
VP16 counter: inconclusive; uPA surface inh: inconclusive; Integrin act MD: inactive; Mito fusion yeast: inactive; RORg inh: 10µM; BCR signal inh: inconclusive

How did O=C(COc1ccc(Cl)cc1)NCc1nnc(SCC(=O)Nc2ccc(F)cc2F)o1 do in these assays?
VP16 counter: inactive[10 µM]; uPA surface inh: inactive; Integrin act MD: inactive; Mito fusion yeast: inactive; RORg inh: inactive; BCR signal inh: inactive

How did CCOc1ccc(C(CCc2ccccc2)NC(=O)c2ccccc2F)cc1OCC (stereo not given) do in these assays?
VP16 counter: inactive; Integrin act MD: inactive; Mito fusion yeast: inactive; RORg inh: inactive; BCR signal inh: inactive

Results for CCNc1ncc2nc(-c3ccc(OC)cc3)c(=O)n(CCOC)c2n1 ?
VP16 counter: inactive; RORg inh: inactive

What do the screens show for `CCn1c(CCl)nc2cc(S(=O)(=O)N3CCOCC3)ccc21`?
uPA surface inh: inactive; Integrin act MD: inactive; BCR signal inh: inactive

Results for COCCn1c(=S)[nH]c2ccccc21 ?
VP16 counter: inactive; uPA surface inh: inactive; Integrin act MD: inactive; Mito fusion yeast: inactive; RORg inh: inconclusive; BCR signal inh: inactive

How did COc1ccc(OC)c2c(C)cc(N3CCCCCC3)nc12 do in these assays?
VP16 counter: inactive; uPA surface inh: inactive; Integrin act MD: inactive; Mito fusion yeast: inactive; RORg inh: inactive; BCR signal inh: inactive

What do the screens show for `CNC(=S)N/N=C/c1c(C(=O)OC)cnn1-c1ccc(F)cc1F`?
VP16 counter: inconclusive; uPA surface inh: inactive; Integrin act MD: inactive; Mito fusion yeast: inactive; RORg inh: 8.91µM; BCR signal inh: inconclusive

Results for Cc1ccc(C(=O)NCCCc2ccccc2)c(Cl)c1 ?
VP16 counter: inactive; uPA surface inh: inactive; Integrin act MD: inactive; Mito fusion yeast: inactive; RORg inh: 11µM; BCR signal inh: inconclusive

What do the screens show for `COc1ccc(C(CNC(=O)c2cccc(NC(=O)c3cccs3)c2)N2CCCC2)cc1` (stereo not given)?
uPA surface inh: inactive; Integrin act MD: inactive; Mito fusion yeast: inactive; BCR signal inh: inconclusive

How did C/C(CCC12CC3CC(CC(C3)C1)C2)=N\NC(N)=S do in these assays?
VP16 counter: 4.47µM; uPA surface inh: inconclusive; Integrin act MD: inactive; Mito fusion yeast: inactive; RORg inh: 1.26µM; BCR signal inh: inconclusive

How did COC1=C(N)C(=O)c2nc(-c3nc(C(=O)O)c(C)c(-c4ccc(OC)c(OC)c4O)c3N)ccc2C1=O do in these assays?
VP16 counter: inconclusive; uPA surface inh: inactive; Mito fusion yeast: inactive; RORg inh: 14µM; BCR signal inh: inconclusive

How did CCn1c(C)cc(/C=C2/SC(=O)N(C(C)C(=O)OC)C2=O)c1C (stereo not given) do in these assays?
VP16 counter: inactive; uPA surface inh: inactive; Integrin act MD: inactive; Mito fusion yeast: inactive; RORg inh: inconclusive; BCR signal inh: inconclusive

Results for Oc1ccc(C=NNc2nc3ccccc3s2)c(O)c1 ?
uPA surface inh: inactive; Integrin act MD: inactive

What do the screens show for `CC(C)CC(=O)NC(=S)Nc1ccccc1N1CCCC1`?
VP16 counter: 11µM; uPA surface inh: inactive; Integrin act MD: inactive; Mito fusion yeast: inactive; RORg inh: 4µM; BCR signal inh: inactive

What do the screens show for `CCOCc1nnc(NC(=O)c2cc(C(=O)OC)cc([N+](=O)[O-])c2)s1`?
VP16 counter: inactive; uPA surface inh: inactive; Integrin act MD: inactive; Mito fusion yeast: inactive; RORg inh: inactive; BCR signal inh: inactive

How did O=C(CN(c1cccc(Br)c1)S(=O)(=O)c1ccccc1)N/N=C/c1cc([N+](=O)[O-])ccc1O do in these assays?
uPA surface inh: inactive; Integrin act MD: inactive

How did Cc1ccccc1C(=O)NC(=S)NCc1cccnc1 do in these assays?
VP16 counter: inactive; uPA surface inh: inactive; Integrin act MD: inactive; Mito fusion yeast: inactive; RORg inh: inactive; BCR signal inh: inactive

What do the screens show for `CCCCCCCCOc1ccc(C(=O)O)cc1`?
VP16 counter: inactive; uPA surface inh: inactive; Mito fusion yeast: 13µM; RORg inh: inactive; BCR signal inh: inactive

Results for COc1ccc2c(c1)O[C@@H](c1cccc(C(F)(F)F)c1)[C@H](OC(=O)Nc1ccc(C)c(Br)c1)C2=O ?
VP16 counter: inactive; RORg inh: inactive
